PubChem BioAssay (NCATS)
Records with an inconclusive call do not appear. Calls of active or inactive are those of the source. The call rests on the fitted dose curve; in most records, active means well fitted curve in the direction sought with a large enough effect; inconclusive means small, poorly fitted or top-dose-only effect, or another doubt; inactive means no such curve, though single readings can be large; an effect the other way counts as inactive or inconclusive.

How the values were obtained:
[1] = Quantitative High-Throughput drug screen in 47 multiple myeloma cell lines against the NCATS MIPE library collection: NCIH929_DSMZ cell viability assay (AID 1918978); conditions: NCI-H929 myeloma viability, CellTiter-Glo ATP, 48 h; series mostly up to 45.8 µM; further: nearly all actives have a fitted effect of over 35% in size
In short: (§1)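 qHTS format: cells plated (500/well), pin-dosed with MIPE 4.0 compounds, kept 48 h at 37 °C. Readout was CellTiter-Glo luminescence, median RLU.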

[2] = Quantitative High-Throughput drug screen in 47 multiple myeloma cell lines against the NCATS MIPE library collection: OCIMY1_PLB cell viability assay (AID 1918979); conditions: OCI-MY1 myeloma viability, CellTiter-Glo ATP, 48 h; series mostly up to 45.8 µM; further: nearly all actives have a fitted effect of over 35% in size;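 on viability: 100% = DMSO-only wells and 0% = cell-free media-only wells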
In short: as §1

[3] = Quantitative High-Throughput drug screen in 47 multiple myeloma cell lines against the NCATS MIPE library collection: MM1R_ATCC cell viability assay (AID 1918981); conditions: MM1R multiple myeloma cells, CellTiter-Glo viability, 48 h; series mostly up to 45.8 µM; further: nearly all actives have a fitted effect of over 35% in size
In short: as §1

[4] = Quantitative High-Throughput drug screen in 47 multiple myeloma cell lines against the NCATS MIPE library collection: LP1_DSMZ cell viability assay (AID 1918982); conditions: LP1 myeloma viability, CellTiter-Glo ATP luminescence, 48 h; series mostly up to 45.8 µM; further: nearly all actives have a fitted effect of over 35% in size
In short: as §1

[5] = Quantitative High-Throughput drug screen in 47 multiple myeloma cell lines against the NCATS MIPE library collection: OCIMY7_PLB cell viability assay (AID 1918987); conditions: OCI-MY7 myeloma viability, CellTiter-Glo ATP, 48 h; viability (% of DMSO): at 45.8 µM (top of the series); further: nearly all actives have a fitted effect of over 65% in size
In short: as §1

[6] = Quantitative High-Throughput drug screen in 47 multiple myeloma cell lines against the NCATS MIPE library collection: OPM1_PLB cell viability assay (AID 1918989); conditions: CellTiter-Glo, 48 h; series mostly up to 45.8 µM; further: nearly all actives have a fitted effect of over 40% in size
In short: as §1

[7] = Quantitative High-Throughput drug screen in 47 multiple myeloma cell lines against the NCATS MIPE library collection: SKMM1_PLB cell viability assay (AID 1919863); conditions: SKMM1 myeloma viability, CellTiter-Glo ATP, 48 h; viability: hits give low values; further: nearly all actives have a fitted effect of over 35% in size
In short: as §1

[8] = Quantitative High-Throughput drug screen in 47 multiple myeloma cell lines against the NCATS MIPE library collection: UTMC2_PLB cell viability assay (AID 1919868); conditions: CellTiter-Glo ATP luminescence, 48 h; viability (% of DMSO control): at 45.8 µM (top of the series); further: nearly all actives have a fitted effect of over 55% in size;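 on viability (% of DMSO control): 100% = DMSO-only wells and 0% = media-only wells without cells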
In short: as §1

[9] = Quantitative High-Throughput drug screen in 47 multiple myeloma cell lines against the NCATS MIPE library collection: PE2_PLB cell viability assay (AID 1919869); conditions: PE2_PLB myeloma cells viability, ATP luminescence, 48 h; series mostly up to 45.8 µM; further: nearly all actives have a fitted effect of over 35% in size
In short: as §1

[10] = Quantitative High-Throughput drug screen in 47 multiple myeloma cell lines against the NCATS MIPE library collection: MM1S_ATCC cell viability assay (AID 1918980); conditions: MM1S myeloma viability, CellTiter-Glo ATP luminescence, 48 h; series mostly up to 45.8 µM; further: nearly all actives have a fitted effect of over 45% in size
In short: as §1

[11] = Quantitative High-Throughput drug screen in 47 multiple myeloma cell lines against the NCATS MIPE library collection: KMS28PE_JCRB cell viability assay (AID 1918983); conditions: KMS28PE multiple myeloma viability, CellTiter-Glo ATP, 48 h; series mostly up to 45.8 µM; further: nearly all actives have a fitted effect of over 35% in size
In short: as §1

[12] = Quantitative High-Throughput drug screen in 47 multiple myeloma cell lines against the NCATS MIPE library collection: OCIMY5_PLB cell viability assay (AID 1918988); conditions: OCI-MY5 myeloma viability, ATP luminescence, 48 h; series mostly up to 45.8 µM; further: nearly all actives have a fitted effect of over 65% in size
In short: as §1

[13] = Quantitative High-Throughput drug screen in 47 multiple myeloma cell lines against the NCATS MIPE library collection: XG6_PLB cell viability assay (AID 1919865); conditions: XG6 myeloma viability, CellTiter-Glo ATP luminescence, 48 h; series mostly up to 45.8 µM; further: nearly all actives have a fitted effect of over 40% in size
In short: as §1

[14] = Quantitative High-Throughput drug screen in 47 multiple myeloma cell lines against the NCATS MIPE library collection: XG1_PLB cell viability assay (AID 1919866); conditions: CellTiter-Glo ATP, 48 h; series mostly up to 45.8 µM; further: nearly all actives have a fitted effect of over 35% in size
In short: as §1

[15] = Quantitative High-Throughput drug screen in 47 multiple myeloma cell lines against the NCATS MIPE library collection: VP6_DJ cell viability assay (AID 1919867); conditions: ATP luminescence, 48 h; series mostly up to 45.8 µM; further: nearly all actives have a fitted effect of over 40% in size;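 on viability (% of DMSO): 100% = DMSO-only wells and 0% = wells with media alone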
In short: as §1

[16] = Quantitative High-Throughput drug screen in 47 multiple myeloma cell lines against the NCATS MIPE library collection: PCM6_Riken cell viability assay (AID 1919870); conditions: CellTiter-Glo ATP, 48 h; series mostly up to 45.8 µM; further: nearly all actives have a fitted effect of over 30% in size
In short: as §1

[17] = Quantitative High-Throughput drug screen in 47 multiple myeloma cell lines against the NCATS MIPE library collection: U266_ATCC cell viability assay (AID 1919864); conditions: U266 myeloma viability, CellTiter-Glo ATP luminescence, 48 h; series mostly up to 45.8 µM; further: nearly all actives have a fitted effect of over 35% in size;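 on viability (% of DMSO control): 0% = media-only wells without cells and 100% = DMSO-only wells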
In short: as §1

[18] = Quantitative High-Throughput drug screen in 47 multiple myeloma cell lines against the NCATS MIPE library collection: KMS34_JCRB cell viability assay (AID 1918985); conditions: KMS34 myeloma viability, CellTiter-Glo ATP luminescence, 48 h; series mostly up to 45.8 µM; further: nearly all actives have a fitted effect of over 40% in size
In short: as §1

[19] = Quantitative High-Throughput drug screen in 47 multiple myeloma cell lines against the NCATS MIPE library collection: L363_DSMZ cell viability assay (AID 1918984); conditions: L363 myeloma viability, CellTiter-Glo ATP luminescence, 48 h; series mostly up to 45.8 µM; further: nearly all actives have a fitted effect of over 40% in size
In short: as §1
Potency means the concentration at half of the fitted maximal effect.

OC[C@H]1O[C@@H](n2cnc3c2NC=NC[C@@H]3O)C[C@H]1O
inactive: Potency [2] | Potency [3] | Potency [4] | Potency [6] | viability [7] 110% | Potency [8]
active: Potency [1] 26.4 µM | Potency [5] 23.5 µM | Potency [9] 11.8 µM

O=C(O)c1cc(O)c2c(c1)C(=O)c1cccc(O)c1C2=O
inactive: Potency [1] | Potency [2] | Potency [10] | Potency [6] | Potency [13] | Potency [14] | Potency [15] | Potency [9] | Potency [16]
active: Potency [11] 30.3 µM | Potency [12] 48.1 µM

COc1ccc2cccc(CCNC(C)=O)c2c1
inactive: Potency [1] | Potency [2] | Potency [4] | Potency [5] | viability [7] 129% | Potency [13] | Potency [14] | Potency [9] | Potency [16]
active: Potency [15] 5.26 µM

CC[C@H]1OC(=O)[C@H](C)[C@@H](O[C@H]2C[C@@](C)(OC)[C@@H](O)[C@H](C)O2)[C@H](C)[C@@H](O[C@@H]2O[C@H](C)C[C@H](N(C)C)[C@@H]2O)[C@](C)(O)C[C@@H](C)CN(C)[C@H](C)[C@@H](O)[C@]1(C)O
inactive: Potency [1] | Potency [2] | Potency [4] | Potency [11] | Potency [15] | Potency [9]
active: Potency [10] 18.7 µM | Potency [7] 16.6 µM | Potency [17] 9.35 µM

CO[C@H]1C=CC=C(C)C(=O)NC2=CC(=O)C(NCCN(C)C)=C(C[C@@H](C)C[C@H](OC)[C@@H](O)[C@@H](C)C=C(C)[C@@H]1OC(N)=O)C2=O
active: Potency [1] 0.059 µM | Potency [2] 0.132 µM | Potency [3] 0.0296 µM | Potency [4] 0.418 µM | Potency [18] 0.0132 µM | Potency [5] 0.0662 µM | Potency [12] 0.0118 µM | Potency [6] 0.0662 µM | Potency [7] 0.372 µM | Potency [17] 0.0662 µM | Potency [13] 0.105 µM | Potency [14] 0.0372 µM | Potency [8] 0.0662 µM | Potency [9] 0.0935 µM | Potency [16] 0.105 µM

O=C(CCCCCCC(=O)Nc1ccccc1)NO
active: Potency [1] 2.64 µM | Potency [2] 5.9 µM | Potency [10] 2.96 µM | Potency [11] 3.72 µM | Potency [19] 1.87 µM | Potency [18] 1.87 µM | Potency [5] 2.35 µM | Potency [12] 2.64 µM | Potency [6] 1.32 µM | Potency [17] 5.9 µM | Potency [14] 2.96 µM | Potency [15] 0.833 µM | Potency [8] 0.662 µM | Potency [9] 3.32 µM | Potency [16] 3.32 µM

NC[C@@H]1O[C@@H](O[C@H]2[C@@H](O)[C@H](O[C@@H]3[C@@H](O)[C@@H](N)C[C@H](N)[C@H]3O[C@H]3O[C@H](CN)[C@@H](O)[C@@H](O)[C@H]3N)O[C@H]2CO)[C@H](N)[C@@H](O)[C@@H]1O
inactive: Potency [1] | Potency [2] | Potency [3] | Potency [4] | Potency [19] | Potency [18] | Potency [12] | Potency [17] | Potency [13] | Potency [8] | Potency [9] | Potency [16]

CN1CCN(CCOc2cc(OC3CCOCC3)c3c(Nc4c(Cl)ccc5c4OCO5)ncnc3c2)CC1
active: Potency [1] 18.7 µM | Potency [5] 18.7 µM | Potency [12] 18.7 µM | Potency [6] 20.9 µM | Potency [13] 5.26 µM | Potency [15] 4.18 µM | Potency [9] 23.5 µM | Potency [16] 9.35 µM
inactive: Potency [2]

O=C(O)[C@H]1O[C@H](Oc2cc3oc(-c4ccccc4)cc(=O)c3c(O)c2O)[C@H](O)[C@@H](O)[C@H]1O
active: Potency [3] 23.5 µM | Potency [11] 16.6 µM | Potency [12] 23.5 µM | Potency [6] 18.7 µM | Potency [7] 20.9 µM
inactive: Potency [1] | Potency [19] | Potency [13] | Potency [15] | Potency [8] | Potency [9]

O=C(O)c1c(Cl)c(Cl)c(Cl)c(Cl)c1-c1c2cc(I)c(=O)c(I)c-2oc2c(I)c(O)c(I)cc12
inactive: Potency [8]
active: Potency [1] 6.62 µM | Potency [10] 6.62 µM | Potency [3] 13.2 µM | Potency [11] 14.8 µM | Potency [12] 13.2 µM | Potency [6] 9.35 µM | Potency [15] 14.8 µM | Potency [9] 6.62 µM | Potency [16] 6.62 µM

NC(=O)c1ccc2nc(-c3ccc(Oc4ccc(Cl)cc4)cc3)[nH]c2c1
inactive: Potency [11] | Potency [17] | Potency [16]
active: Potency [1] 0.0235 µM
